Data from PubChem BioAssay AID1159580 (chemical genetic matrix, 2015).
Where “and” joins values, the source holds several entries; their conditions need not be identical. Identical values can stand only once. Among all 5,500 compounds or so, about 2,000 (36%) were called active. Another 18% or so got no clear call; they are omitted. Rule as the data show it: active = normalized growth mostly below about 0.91 (no sharp cut-off); inconclusive = no clear call, values can overlap the other calls; inactive = mostly above about 0.92. Some of the results follow.

Assay: chemical genetic growth profiling, strain panel (AID 1159580);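 also: tested at 20 µM; growth read once vehicle control cultures reached saturation at 30 °C; 1 = growth at the plate median or of vehicle wells; lower values mean less growth of the strain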
Details: S. cerevisiae deletion strains, growth OD

Measured: normalized growth

O=[N+]([O-])O[C@H]1CO[C@H]2[C@@H]1OC[C@H]2O[N+](=O)[O-]
inactive: locus YAL013W, strain DEP1, stronger effect = lower value 1.01 | locus YAL021C, strain ccr4, stronger effect = lower value 0.993 | locus YAL026C, strain drs2, stronger effect = lower value 1.01 | locus YAL030W, strain snc1, stronger effect = lower value 1 | locus YBL061C, strain skt5, stronger effect = lower value 1 | locus YBR009C, strain hhf1, stronger effect = lower value 1 | locus YBR021W, strain FUR4, stronger effect = lower value 1.01 | locus YBR023C, strain chs3, stronger effect = lower value 0.984 | locus YBR171W, strain sec66, stronger effect = lower value 0.993 | locus YBR229C, strain ROT2, stronger effect = lower value 1.01 | locus YBR231C, strain swc5, stronger effect = lower value 0.981 | locus YBR279W, strain paf1, stronger effect = lower value 0.978 | locus YCL011C, strain gbp2, stronger effect = lower value 0.99 | locus YCL016C, strain dcc1, stronger effect = lower value 0.97 | locus YCL029C, strain bik1, stronger effect = lower value 1.03 | locus YCL061C, strain MRC1, stronger effect = lower value 0.985 | locus YCL069W, strain vba3, stronger effect = lower value 0.999 | locus YCR088W, strain abp1, stronger effect = lower value 0.985 | locus YDL005C, strain med2, stronger effect = lower value 0.991 | locus YDL035C, strain GPR1, stronger effect = lower value 1.03 | locus YDL040C, strain nat1, stronger effect = lower value 0.999 | locus YDL074C, strain BRE1, stronger effect = lower value 1.01 | locus YDL101C, strain DUN1, stronger effect = lower value 1 | locus YDL134C, strain PPH21, stronger effect = lower value 1.01 | locus YDL185W, strain tfp1, stronger effect = lower value 1.01 | locus YDL192W, strain arf1, stronger effect = lower value 1.02 | locus YDR001C, strain nth1, stronger effect = lower value 0.991 | locus YDR069C, strain doa4, stronger effect = lower value 1 | locus YDR101C, strain arx1, stronger effect = lower value 0.989 | locus YDR137W, strain rgp1, stronger effect = lower value 0.971 | locus YDR159W, strain sac3, stronger effect = lower value 1.01 | locus YDR162C, strain NBP2, stronger effect = lower value 1.02 | locus YDR195W, strain ref2 0.977 | locus YDR297W, strain sur2, stronger effect = lower value 0.99 | locus YDR318W, strain mcm21, stronger effect = lower value 1.05 | locus YDR334W, strain swr1, stronger effect = lower value 0.991 | locus YDR335W, strain msn5, stronger effect = lower value 0.995 | locus YDR388W, stronger effect = lower value 1.02 | locus YDR392W, strain spt3, stronger effect = lower value 0.91 | locus YDR502C, strain sam2, stronger effect = lower value 1.03 | locus YEL003W, strain gim4, stronger effect = lower value 1 | locus YEL037C, strain rad23, stronger effect = lower value 0.995 | locus YEL061C, strain CIN8 (second series), stronger effect = lower value 0.99 | locus YEL061C, strain CIN8, stronger effect = lower value 1.01 | locus YER015W, strain faa2, stronger effect = lower value 1.01 | locus YER016W, strain bim1, stronger effect = lower value 1 | locus YER110C, stronger effect = lower value 1.02 | locus YER111C, strain swi4, stronger effect = lower value 0.979 | locus YER155C, strain BEM2 (second series), stronger effect = lower value 0.998 | locus YER155C, strain BEM2, stronger effect = lower value 1.01 | locus YER167W, strain BCK2, stronger effect = lower value 1.02 | locus YFR010W, strain ubp6, stronger effect = lower value 1 | locus YGL078C, strain dbp3, stronger effect = lower value 1.02 | locus YGL086W, strain mad1, stronger effect = lower value 1.01 | locus YGL167C, strain pmr1, stronger effect = lower value 1 | locus YGL173C, strain kem1, stronger effect = lower value 1 | locus YGL227W, strain vid30, stronger effect = lower value 0.986 | locus YGL240W, strain doc1, stronger effect = lower value 0.988 | locus YGL248W, strain PDE1, stronger effect = lower value 0.999 | locus YGL253W, strain hxk2, stronger effect = lower value 1.01 | locus YGR078C, strain PAC10, stronger effect = lower value 1.03 | locus YGR135W, strain pre9, stronger effect = lower value 1.04 | locus YHR013C, strain ard1, stronger effect = lower value 0.971 | locus YHR027C, strain rpn1, stronger effect = lower value 0.998 | locus YHR030C, strain SLT2, stronger effect = lower value 1.01 and 0.95 | locus YHR079C, strain IRE1 (second series), stronger effect = lower value 1.02 | locus YHR079C, strain IRE1, stronger effect = lower value 0.956 | locus YHR094C, strain hxt1, stronger effect = lower value 1.02 | locus YHR129C, strain ARP1, stronger effect = lower value 1.01 | locus YHR142W, strain chs7, stronger effect = lower value 0.991 | locus YHR200W, strain rpn10, stronger effect = lower value 1.02 | locus YIL066C, strain RNR3, stronger effect = lower value 1.02 | locus YIL073C, strain SPO22, stronger effect = lower value 1.06 | locus YIL125W, strain kgd1, stronger effect = lower value 1.01 | locus YIR030C, strain dcg1, stronger effect = lower value 1.01 | locus YJL092W, strain hpr5, stronger effect = lower value 0.999 | locus YJL095W, strain BCK1 (second series), stronger effect = lower value 0.992 | locus YJL095W, strain BCK1, stronger effect = lower value 1.01 and 0.925 | locus YJL115W, strain asf1, stronger effect = lower value 0.991 | locus YJL129C, strain trk1, stronger effect = lower value 0.991 | locus YJL134W, strain LCB3, stronger effect = lower value 1.02 | locus YJL154C, strain vps35, stronger effect = lower value 0.998 | locus YJL164C, strain tpk1, stronger effect = lower value 0.988 | locus YJL166W, strain qcr8, stronger effect = lower value 0.984 | locus YJL168C, strain set2, stronger effect = lower value 1 | locus YJL187C, strain SWE1 (second series), stronger effect = lower value 1.01 | locus YJL187C, strain SWE1, stronger effect = lower value 1
active: locus YGR252W, strain gcn5, stronger effect = lower value 1.3 [resistant]
